# Reference: PubChem BioAssay (NCATS)
# Results filed as inconclusive are left out. The source made the active and inactive calls. The call rests on the fitted dose curve; in most records, active means well fitted cell-killing curve with a large enough effect; inconclusive means small, poorly fitted or top-dose-only effect, or effect the other way; inactive means flat fitted curve, though single readings scatter.
# Test system: HeLa
# Experiment: Primary qHTS to identify gynecologic anti-cancer compounds using libraries of approved drugs and bioactive compounds (AID 1345084); further: nearly all actives have a fitted effect of over 55% in size
# Conditions: Gynecologic cancer cell panel viability, ATPlite luminescence, 48 h; series mostly up to 57.5 µM; activity change, negative = cytotoxicity: at the top concentration
# Outline: (§1)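 Cell viability after 48 h drug treatment, ATPlite luminescence readout; five doses.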
# On the % scale 0 is the no-effect control and ±100 the full control effect; potency means the concentration at half of the fitted maximal effect.
Compound,Potency,"activity change, negative = cytotoxicity"
O=C(CSc1nc2c(c(=O)n1-c1ccccc1)SCC2)Nc1ccc(-c2ccccc2)cn1,0.158 µM (active),
C[C@H]1[C@H](O)O[C@@H]2O[C@@]3(C)CC[C@H]4[C@H](C)CC[C@@H]1[C@@]24OO3,12.6 µM (active),
CC1(C)CC(=O)C2=C(C1)NC(=S)NC2c1cccc(O)c1 (stereo not drawn),7.94 µM (active),
CCCCC1CCN(CCCC(=O)c2ccccc2C)CC1,,-10% (inactive)
COc1cc(OC)c(/C=C/S(=O)(=O)Cc2ccc(OC)c(NCC(=O)O)c2)c(OC)c1,0.251 µM (active),
CC(=O)NC1=NN(C(C)=O)C(C)(c2ccccc2)S1 (stereo not drawn),14.1 µM (active),
CC(C)C(CO)Nc1nc(Nc2cc(N)cc(Cl)c2)c2ncn(C(C)C)c2n1 (stereo not drawn),25.1 µM (active),
C[C@@H]1C[C@@H]2O[C@H]2/C=C\C=C\C(=O)Cc2c(Cl)c(O)cc(O)c2C(=O)O1,,-22.2% [at 38.5 µM] (inactive)
COc1cc(-c2ncn(/C=C\C(=O)OC(C)C)n2)cc(C(F)(F)F)c1,15.8 µM (active),
CC(=O)O[C@H]1CC(C)(C)CC2[C@@]13[C@H](O)C[C@]1(C)[C@@]2(CCC2[C@@]4(C)CC[C@H](O[C@@H]5OC[C@H](O[C@@H]6O[C@H](CO)[C@@H](O)[C@H](O)[C@H]6O[C@@H]6OC[C@@H](O)[C@H](O)[C@H]6O)[C@H](O)[C@H]5O[C@@H]5O[C@H](CO)[C@@H](O)[C@H](O)[C@H]5O)C(C)(C)C4CC[C@]21C)O[C@@H]3O (stereo partly drawn),,-7.2% [at 11.6 µM] (inactive)
Cn1cc(S(=O)(=O)c2ccc(Cl)cc2)c2cccc(N3CCNCC3)c21,,-17.3% (inactive)
N#Cc1cnc2cnc(NCc3cccnc3)cc2c1Nc1ccc(F)c(Cl)c1,,-24.9% (inactive)
C=C1C(=O)OC2C1CCC(=C)C1CC(OC(C)=O)C(=C)C12 (stereo not drawn),,-4.91% (inactive)
COc1cc2c(cc1OC)[C@@H]1[C@H](O)[C@@H](OC)C=C3CCN(C2)[C@H]31,,-14.5% [at 38.5 µM] (inactive)

# Test system: Hek293T
# Experiment: as above
# Conditions: Gynecologic cancer cell panel viability, ATPlite luminescence, 48 h, control line for the selectivity index; series mostly up to 57.5 µM; activity change, negative = cytotoxicity: at the top concentration
# Outline: as §1
Compound,Potency,"activity change, negative = cytotoxicity"
COc1cc(C2c3cc4c(c(O)c3CC(CO)C2C(=O)O)OCO4)cc(OC)c1O (stereo not drawn),3.98 µM (active),
CNC(=O)c1cccc(-c2ccc3c(N4CCOC[C@@H]4C)nc(N4CCOC[C@@H]4C)nc3n2)c1,1.41 µM (active),
C[C@H]1[C@H](O)O[C@@H]2O[C@@]3(C)CC[C@H]4[C@H](C)CC[C@@H]1[C@@]24OO3,8.91 µM (active),
NC(=O)Nc1cc(-c2cccc(F)c2)sc1C(=O)NC1CCCNC1 (stereo not drawn),0.447 µM (active),
CC(C)(C#N)c1ccc(N2C(=O)OCc3cnc4ccc(-c5cnc6ccccc6c5)cc4c32)cc1,12.6 µM (active),
CCNC(=O)Nc1ccc(-c2nc3c(c(N4CCOC[C@@H]4C)n2)CCN(c2ncccn2)C3)cc1,1 µM (active),
Cn1c(=O)n(-c2ccc(C(C)(C)C#N)cc2)c2c3cc(C#Cc4cccnc4)ccc3ncc21,0.0891 µM (active),
CCOc1cc2ncc(C#N)c(Nc3ccc(F)c(Cl)c3)c2cc1NC(=O)/C=C/CN(C)C,25.1 µM (active),
C=CC(=O)Nc1cccc(CN2C(=O)N(c3c(Cl)c(OC)cc(OC)c3Cl)Cc3cnc(NCCCCN(CC)CC)nc32)c1,,-1.51% (inactive)

# Test system: JEG-3
# Experiment: as above
# Conditions: Gynecologic cancer cell panel viability, ATPlite luminescence, 48 h; series mostly up to 57.5 µM; activity change, negative = cytotoxicity: at the top concentration
# Outline: as §1
Compound,"activity change, negative = cytotoxicity",Potency
CNC(=O)c1cccc(-c2ccc3c(N4CCOC[C@@H]4C)nc(N4CCOC[C@@H]4C)nc3n2)c1,-18.9% (inactive),
Cc1cc(C)c(Nc2ccnc(Nc3ccc(C#N)cc3)n2)c(C)c1,-9.51% (inactive),
CCc1cnn2c(NCc3ccc[n+]([O-])c3)cc(N3CCCCC3CCO)nc12 (stereo not drawn),-0.255% (inactive),
CC(C)(C#N)c1ccc(N2C(=O)OCc3cnc4ccc(-c5cnc6ccccc6c5)cc4c32)cc1,1.12% (inactive),
CCNC(=O)Nc1ccc(-c2nc3c(c(N4CCOC[C@@H]4C)n2)CCN(c2ncccn2)C3)cc1,-20.2% (inactive),
O=C(Nc1ccc(S(=O)(=O)C(F)(F)F)cc1)C1=CCN(c2ncccc2C(F)(F)F)CC1,-16.4% (inactive),
COc1cc(OC)c(/C=C/S(=O)(=O)Cc2ccc(OC)c(NCC(=O)O)c2)c(OC)c1,,0.447 µM (active)
C[C@@H]1C[C@@H]2O[C@H]2/C=C\C=C\C(=O)Cc2c(Cl)c(O)cc(O)c2C(=O)O1,-5.54% [at 38.5 µM] (inactive),
Oc1ccc(CNc2ccccc2F)c2cccnc12,-7.18% (inactive),
CC(=O)O[C@H]1CC(C)(C)CC2[C@@]13[C@H](O)C[C@]1(C)[C@@]2(CCC2[C@@]4(C)CC[C@H](O[C@@H]5OC[C@H](O[C@@H]6O[C@H](CO)[C@@H](O)[C@H](O)[C@H]6O[C@@H]6OC[C@@H](O)[C@H](O)[C@H]6O)[C@H](O)[C@H]5O[C@@H]5O[C@H](CO)[C@@H](O)[C@H](O)[C@H]5O)C(C)(C)C4CC[C@]21C)O[C@@H]3O (stereo partly drawn),,2.82 µM (active)
N#Cc1cnc2cnc(NCc3cccnc3)cc2c1Nc1ccc(F)c(Cl)c1,-1.54% (inactive),
Cc1c(C(=O)N2CCOc3ccc(-c4ccc(N)nc4)cc3C2)ccc(S(C)(=O)=O)c1F,-12.7% (inactive),
C=CC(=O)Nc1cccc(CN2C(=O)N(c3c(Cl)c(OC)cc(OC)c3Cl)Cc3cnc(NCCCCN(CC)CC)nc32)c1,-20.4% (inactive),
COc1cc2c(cc1OC)[C@@H]1[C@H](O)[C@@H](OC)C=C3CCN(C2)[C@H]31,2.96% [at 38.5 µM] (inactive),
CCS(=O)(=O)N1CCN(c2ccc(Nc3ncc(C(N)=O)c(NC4CC4)n3)cc2)CC1,-1.07% (inactive),
